Laboratory results as given in the supplement of paper PMC10849652.
Targets with a hit are over-represented here; the source holds about 7,900 in all. About 0.6% of all pairs of compound and target were hits. Values without a mark were called inactive.

Compound: c1cn2cc(-c3ccc4cn[nH]c4c3)nc(Nc3ccc(N4CCOCC4)cc3)c2n1 [entospletinib]
Experiment: log2 fold change, soluble protein after heating vs DMSO (PISA); higher = thermal stabilisation; K562 cells, 10 uM, 30 min; active = over 0.2 and 3.5 SD of the protein, either way, in both replicates (recomputed)
Summary of the method: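 Soluble protein was quantified by TMTpro 16plex LC-MS/MS after channel sums were equalised. It was obtained as the supernatant after 21,000xg for 90 min from pooled aliquots of K562 cells (2×10^6 cells/mL, 10 μM compound, 30 min) heated for 3 min across 48°C-58°C and extracted in PBS with 0.5% NP-40 at 4°C. Thermal stability values are relative to control samples and come from duplicates. They are given as log2 fold changes.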

UniProt Q07666, sequence (Q07666 whole entry, looked up): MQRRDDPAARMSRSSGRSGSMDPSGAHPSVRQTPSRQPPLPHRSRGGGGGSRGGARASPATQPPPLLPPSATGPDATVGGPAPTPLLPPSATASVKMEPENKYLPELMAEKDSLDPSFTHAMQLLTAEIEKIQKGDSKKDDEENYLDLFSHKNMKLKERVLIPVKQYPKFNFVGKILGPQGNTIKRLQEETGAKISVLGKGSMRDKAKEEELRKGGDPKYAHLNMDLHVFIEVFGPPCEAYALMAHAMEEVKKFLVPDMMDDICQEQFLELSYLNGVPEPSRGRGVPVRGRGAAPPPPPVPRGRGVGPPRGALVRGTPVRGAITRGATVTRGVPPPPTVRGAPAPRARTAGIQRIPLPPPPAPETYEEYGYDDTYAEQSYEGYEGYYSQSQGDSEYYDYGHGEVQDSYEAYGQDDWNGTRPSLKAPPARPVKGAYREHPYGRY
UniProt O43766, sequence (O43766 whole entry, looked up): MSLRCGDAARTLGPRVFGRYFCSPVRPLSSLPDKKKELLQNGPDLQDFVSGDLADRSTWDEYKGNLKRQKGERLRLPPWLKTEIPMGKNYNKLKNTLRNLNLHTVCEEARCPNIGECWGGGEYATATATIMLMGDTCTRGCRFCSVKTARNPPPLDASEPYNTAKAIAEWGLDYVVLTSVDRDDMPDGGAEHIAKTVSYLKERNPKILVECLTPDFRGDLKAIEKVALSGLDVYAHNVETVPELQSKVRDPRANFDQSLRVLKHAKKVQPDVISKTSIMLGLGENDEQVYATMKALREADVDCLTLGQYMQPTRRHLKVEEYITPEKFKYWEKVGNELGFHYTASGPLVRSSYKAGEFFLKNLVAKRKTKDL
UniProt P52732, sequence (P52732 whole entry, looked up): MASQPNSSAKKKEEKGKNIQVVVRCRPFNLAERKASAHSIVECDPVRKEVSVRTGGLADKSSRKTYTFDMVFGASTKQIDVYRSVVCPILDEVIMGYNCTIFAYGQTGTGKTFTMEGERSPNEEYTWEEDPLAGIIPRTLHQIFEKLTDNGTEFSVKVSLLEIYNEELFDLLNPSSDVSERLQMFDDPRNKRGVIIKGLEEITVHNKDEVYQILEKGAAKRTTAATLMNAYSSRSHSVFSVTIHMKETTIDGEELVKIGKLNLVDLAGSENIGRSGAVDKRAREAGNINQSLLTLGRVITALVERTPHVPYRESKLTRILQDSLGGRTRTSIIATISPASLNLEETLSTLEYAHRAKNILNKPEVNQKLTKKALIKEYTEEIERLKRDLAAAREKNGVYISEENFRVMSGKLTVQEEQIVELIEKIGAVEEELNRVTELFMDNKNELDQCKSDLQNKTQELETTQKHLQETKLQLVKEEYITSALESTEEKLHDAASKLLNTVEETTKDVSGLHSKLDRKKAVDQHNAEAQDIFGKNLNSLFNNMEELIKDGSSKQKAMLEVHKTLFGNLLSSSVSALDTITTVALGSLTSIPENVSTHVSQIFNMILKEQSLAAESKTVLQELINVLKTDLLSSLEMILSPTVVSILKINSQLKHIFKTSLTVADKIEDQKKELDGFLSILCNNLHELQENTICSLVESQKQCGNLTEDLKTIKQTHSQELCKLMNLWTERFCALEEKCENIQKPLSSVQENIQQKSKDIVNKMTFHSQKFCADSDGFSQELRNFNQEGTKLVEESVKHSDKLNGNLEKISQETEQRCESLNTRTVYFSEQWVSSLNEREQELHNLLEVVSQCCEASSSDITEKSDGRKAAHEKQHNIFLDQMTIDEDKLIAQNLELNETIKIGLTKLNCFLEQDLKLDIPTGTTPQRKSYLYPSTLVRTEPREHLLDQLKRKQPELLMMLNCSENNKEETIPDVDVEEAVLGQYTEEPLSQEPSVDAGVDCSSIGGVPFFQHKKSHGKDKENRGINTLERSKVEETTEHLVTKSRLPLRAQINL
UniProt Q14693, sequence (Q14693 whole entry, looked up): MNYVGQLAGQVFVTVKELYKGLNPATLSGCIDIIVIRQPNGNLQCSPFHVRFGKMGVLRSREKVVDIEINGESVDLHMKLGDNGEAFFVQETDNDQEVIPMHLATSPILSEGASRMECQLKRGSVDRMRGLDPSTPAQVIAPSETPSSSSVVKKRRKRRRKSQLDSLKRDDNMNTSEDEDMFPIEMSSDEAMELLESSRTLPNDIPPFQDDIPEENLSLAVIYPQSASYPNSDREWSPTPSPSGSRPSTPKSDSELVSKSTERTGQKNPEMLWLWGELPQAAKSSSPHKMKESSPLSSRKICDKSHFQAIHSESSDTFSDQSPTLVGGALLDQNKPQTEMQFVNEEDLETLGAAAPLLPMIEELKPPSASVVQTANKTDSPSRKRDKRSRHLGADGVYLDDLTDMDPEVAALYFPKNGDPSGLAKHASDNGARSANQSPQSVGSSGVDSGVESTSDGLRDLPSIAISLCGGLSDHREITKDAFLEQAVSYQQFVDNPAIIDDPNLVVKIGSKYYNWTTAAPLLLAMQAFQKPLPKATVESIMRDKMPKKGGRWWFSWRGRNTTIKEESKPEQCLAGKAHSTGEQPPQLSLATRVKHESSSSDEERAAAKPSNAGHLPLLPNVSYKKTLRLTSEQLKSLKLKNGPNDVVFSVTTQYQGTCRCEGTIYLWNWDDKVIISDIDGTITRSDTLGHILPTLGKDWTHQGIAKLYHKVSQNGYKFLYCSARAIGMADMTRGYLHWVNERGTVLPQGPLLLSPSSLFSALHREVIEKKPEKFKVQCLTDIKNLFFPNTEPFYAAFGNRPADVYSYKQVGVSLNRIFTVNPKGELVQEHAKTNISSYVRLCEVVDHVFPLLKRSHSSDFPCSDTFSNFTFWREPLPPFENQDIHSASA
UniProt Q6N075, sequence (Q6N075 whole entry, looked up): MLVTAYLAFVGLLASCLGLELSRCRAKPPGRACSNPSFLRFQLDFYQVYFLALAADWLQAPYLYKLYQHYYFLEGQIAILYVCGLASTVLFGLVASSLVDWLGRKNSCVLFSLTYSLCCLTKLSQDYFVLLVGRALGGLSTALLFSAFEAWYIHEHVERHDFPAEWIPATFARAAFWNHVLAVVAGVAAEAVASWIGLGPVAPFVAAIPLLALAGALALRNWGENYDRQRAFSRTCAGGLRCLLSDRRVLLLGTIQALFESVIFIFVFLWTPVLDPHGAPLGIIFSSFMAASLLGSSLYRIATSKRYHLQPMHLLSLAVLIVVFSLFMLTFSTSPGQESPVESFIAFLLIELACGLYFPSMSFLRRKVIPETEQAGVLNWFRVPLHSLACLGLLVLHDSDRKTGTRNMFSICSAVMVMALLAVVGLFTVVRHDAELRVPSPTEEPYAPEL
UniProt Q9H0C8, sequence (Q9H0C8 whole entry, looked up): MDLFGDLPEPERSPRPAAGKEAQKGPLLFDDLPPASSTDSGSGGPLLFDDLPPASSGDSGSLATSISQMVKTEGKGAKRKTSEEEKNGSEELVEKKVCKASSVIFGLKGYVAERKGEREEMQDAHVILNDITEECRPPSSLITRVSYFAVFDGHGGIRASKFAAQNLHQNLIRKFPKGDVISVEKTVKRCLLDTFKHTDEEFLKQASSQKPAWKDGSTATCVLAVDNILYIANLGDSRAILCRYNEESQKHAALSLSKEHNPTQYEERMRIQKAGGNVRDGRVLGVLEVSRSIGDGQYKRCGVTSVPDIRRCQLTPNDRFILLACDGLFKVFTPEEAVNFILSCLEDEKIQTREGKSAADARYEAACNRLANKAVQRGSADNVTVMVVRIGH
UniProt Q9H9P8, sequence (Q9H9P8 whole entry, looked up): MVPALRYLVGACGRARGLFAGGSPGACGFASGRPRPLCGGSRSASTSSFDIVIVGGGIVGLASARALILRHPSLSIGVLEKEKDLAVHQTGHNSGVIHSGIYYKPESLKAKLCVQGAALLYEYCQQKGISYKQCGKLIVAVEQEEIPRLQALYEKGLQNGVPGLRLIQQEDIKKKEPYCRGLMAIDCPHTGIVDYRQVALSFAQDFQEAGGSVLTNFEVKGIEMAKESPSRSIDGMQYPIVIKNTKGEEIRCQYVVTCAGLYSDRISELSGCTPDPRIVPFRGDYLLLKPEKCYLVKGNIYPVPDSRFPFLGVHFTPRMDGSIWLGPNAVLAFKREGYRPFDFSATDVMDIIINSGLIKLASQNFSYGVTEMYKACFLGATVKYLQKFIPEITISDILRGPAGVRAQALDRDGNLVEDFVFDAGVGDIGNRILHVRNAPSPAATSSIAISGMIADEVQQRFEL
UniProt Q6P1A2, sequence (Q6P1A2 whole entry, looked up): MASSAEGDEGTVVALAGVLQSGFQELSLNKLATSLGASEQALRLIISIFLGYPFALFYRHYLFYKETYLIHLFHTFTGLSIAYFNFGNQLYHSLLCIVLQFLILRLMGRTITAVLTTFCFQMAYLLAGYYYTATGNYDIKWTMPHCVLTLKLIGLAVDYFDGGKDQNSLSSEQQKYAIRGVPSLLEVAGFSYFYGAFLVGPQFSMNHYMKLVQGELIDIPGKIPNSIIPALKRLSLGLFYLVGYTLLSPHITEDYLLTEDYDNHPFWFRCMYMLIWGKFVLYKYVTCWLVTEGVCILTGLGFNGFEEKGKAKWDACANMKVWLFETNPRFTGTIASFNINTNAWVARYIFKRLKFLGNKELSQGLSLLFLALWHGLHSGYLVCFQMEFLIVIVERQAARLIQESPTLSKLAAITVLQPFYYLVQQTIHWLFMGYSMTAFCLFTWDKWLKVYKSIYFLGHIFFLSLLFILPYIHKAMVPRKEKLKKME
UniProt Q9UBF1, sequence (Q9UBF1 whole entry, looked up): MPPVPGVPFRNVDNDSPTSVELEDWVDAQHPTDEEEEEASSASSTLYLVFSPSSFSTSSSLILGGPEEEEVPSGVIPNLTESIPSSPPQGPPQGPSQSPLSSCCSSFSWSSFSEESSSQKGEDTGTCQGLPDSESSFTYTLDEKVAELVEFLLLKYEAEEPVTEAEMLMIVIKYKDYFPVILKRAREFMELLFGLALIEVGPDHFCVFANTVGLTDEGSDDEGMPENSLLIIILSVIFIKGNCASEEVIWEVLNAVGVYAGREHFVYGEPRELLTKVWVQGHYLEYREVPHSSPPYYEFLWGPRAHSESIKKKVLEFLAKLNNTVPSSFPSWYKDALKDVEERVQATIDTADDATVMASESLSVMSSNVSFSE

| Target | log2 fold change |
| --- | --- |
| MAP2K2 (UniProt P36507) | 0.021 |
| MAGEC2 (UniProt Q9UBF1) | 0.061 |
| KIF11 (UniProt P52732) | 0.058 |
| ILK (UniProt Q13418) | 0.074 |
| KDM3B (UniProt Q7LBC6) | -0.027 |
| METTL18 (UniProt O95568) | 0.072 |
| MAPK14 (UniProt Q16539) | -0.006 |
| LPIN1 isoform 7 (UniProt Q14693) | -0.078 |
| MFN2 (UniProt O95140) | -0.004 |
| LPIN3 isoform 2 (UniProt Q9BQK8) | 0.08 |
| L2HGDH (UniProt Q9H9P8) | 0.039 |
| ILKAP (UniProt Q9H0C8) | -0.012 |
| IK (UniProt Q13123) | 0.015 |
| LAPTM4B (UniProt Q86VI4) | 0.049 |
| LEMD3 (UniProt Q9Y2U8) | -0.031 |
| LRPPRC (UniProt P42704) | 0.245 |
| MARCKS (UniProt P29966) | 0.004 |

| Target | log2 fold change |
| --- | --- |
| KHDRBS1 (UniProt Q07666) | 0.189 |
| MEPCE (UniProt Q7L2J0) | 0.154 |
| MFSD5 isoform 2 (UniProt Q6N075) | -0.005 |
| MCL1 (UniProt Q07820) | 0.081 |
| MEAK7 (UniProt Q6P9B6) | -0.06 |
| MBLAC1 (UniProt A4D2B0) | 0.083 |
| KEL (UniProt P23276) | -0.023 |
| MAPKAPK5 (UniProt Q8IW41) | -0.03 |
| KDM5D isoform 3 (UniProt Q9BY66) | -0.056 |
| MAN2B2 (UniProt Q9Y2E5) | 0.004 |
| LPGAT1 (UniProt Q92604) | -0.069 |
| LIMD1 (UniProt Q9UGP4) | -0.025 |
| MIA2 (UniProt Q96PC5) | -0.012 |
| LIAS (UniProt O43766) | 0.113 |
| LPCAT3 (UniProt Q6P1A2) | 0.012 |
| MCCC2 (UniProt Q9HCC0) | -0.002 |
